Experimental data from PubChem BioAssay (NCI).
This is part of a sample that, as a whole, favours compounds with a hit. Of some 79,000 tested, about 15% had one in any assay. Unmarked numbers belong to inactive results. Calls of active or inactive are those of the source. Cut-off read from the data, not from the text of the source: active = growth inhibition above about 70%; inactive = the rest.

What was measured:
[1] = NCI Yeast Anticancer Drug Screen. Data for the rad52 strain (AID 147);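 note: 0% = growth of vehicle-treated control cultures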; conditions: S. cerevisiae rad52 mutant growth inhibition, active compounds read high
Method in brief: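 Compounds are applied to a genetically defined yeast strain lacking normal DNA damage repair, and inhibition of growth is expressed relative to cultures given vehicle only.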

[2] = NCI Yeast Anticancer Drug Screen. Data for the wt1 strain (AID 149);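 note: 0% = growth of vehicle-treated wt1 cultures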; conditions: S. cerevisiae wt1 strain (SPY 50644) growth inhibition, active compounds read high
Method in brief: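 wt1 strain grown with compound or vehicle; inhibition taken from the growth difference.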

[3] = NCI Yeast Anticancer Drug Screen. Data for the rad50EPP+ strain (AID 151);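 note: 0% = growth of vehicle-treated control cultures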; conditions: S. cerevisiae rad50 mutant strain, active compounds read high
Method in brief: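 Compounds were applied to the rad50EPP+ yeast strain, which bears a defined DNA repair alteration, and growth inhibition was determined relative to vehicle-treated cultures.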

[4] = NCI Yeast Anticancer Drug Screen. Data for the mgt1 strain (AID 153); conditions: S. cerevisiae mgt1 mutant growth inhibition, active compounds read high
Method in brief: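 Strain: mgt1 yeast, one of a set carrying defined DNA damage repair or cell cycle control alterations. Compound-treated growth compared with vehicle.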

[5] = NCI Yeast Anticancer Drug Screen. Data for the rad50 strain (AID 155);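 note: 0% = growth of vehicle-only cultures of the same strain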; conditions: S. cerevisiae rad50 strain growth inhibition, active compounds read high
Method in brief: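 DNA repair mutant yeast, compound exposure, growth read-out; inhibition is taken relative to vehicle.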

[6] = NCI Yeast Anticancer Drug Screen. Data for the mec2-1 strain (AID 157); conditions: S. cerevisiae mec2-1 strain, active compounds read high
Method in brief: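 Strain: mec2-1 (DNA repair/cell cycle alteration). Compound exposure, then growth measured; inhibition expressed relative to vehicle.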

[7] = NCI Yeast Anticancer Drug Screen. Data for the sgs1 mgt1 strain (AID 161);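 note: 0% = growth of cultures given vehicle only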; conditions: S. cerevisiae sgs1 mgt1 strain, active compounds read high
Method in brief: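 Mutant yeast exposed to compound; growth scored against vehicle-only wells.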

[8] = NCI Yeast Anticancer Drug Screen. Data for the CLN2oe strain (AID 163);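 note: 0% = growth of vehicle-only control cultures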; conditions: S. cerevisiae CLN2oe strain, active compounds read high
Method in brief: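 Growth of a genetically modified yeast strain is measured after compound exposure and compared with cultures given vehicle alone.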

[9] = NCI Yeast Anticancer Drug Screen. Data for the cln2 rad14 strain (AID 165);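 note: 0% = growth equal to vehicle treated cultures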; conditions: S. cerevisiae cln2 rad14 strain, active compounds read high
Method in brief: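 Compounds are applied to the cln2 rad14 yeast strain, and growth is then compared with that of vehicle-treated cultures to give inhibition.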

[10] = NCI Yeast Anticancer Drug Screen. Data for the bub3 strain (AID 167); conditions: S. cerevisiae bub3 mutant strain, active compounds read high
Method in brief: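 In this screen, a yeast mutant lacking normal mitotic checkpoint function is challenged with compound. Relative growth versus vehicle gives the inhibition value.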

[11] = NCI Yeast Anticancer Drug Screen. Data for the wt2 strain (AID 169);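 note: 0% = growth of vehicle-treated yeast cultures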; conditions: S. cerevisiae wt2 strain growth inhibition, active compounds read high
Method in brief: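 This strain belongs to a panel of yeast strains with defined genetic alterations in DNA damage repair or cell cycle control. Compounds are applied, and growth inhibition is measured against vehicle-treated cultures.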

[12] = NCI Yeast Anticancer Drug Screen. Data for the mlh1 strain (AID 171);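 note: 0% = growth of vehicle-treated control cultures of the same strain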; conditions: S. cerevisiae mlh1 strain growth inhibition, active compounds read high
Method in brief: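 Growth of the mutant yeast strain after compound exposure, expressed as inhibition relative to vehicle-only controls.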

[13] = NCI Yeast Anticancer Drug Screen. Data for the sgs1 strain (AID 173);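 note: 0% = growth of vehicle-only control cultures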; conditions: S. cerevisiae sgs1 mutant, active compounds read high
Method in brief: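 Growth of a yeast strain bearing a defined genetic alteration is measured after compound treatment. Inhibition is expressed relative to vehicle-only controls.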

[14] = NCI Yeast Anticancer Drug Screen. Data for the mlh1 rad18 strain (AID 175); conditions: S. cerevisiae mlh1 rad18 strain growth inhibition, active compounds read high
Method in brief: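 Read-out is yeast growth inhibition, calculated against vehicle-only controls. The compound was applied to a strain engineered with DNA damage repair alterations.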

[15] = NCI Yeast Anticancer Drug Screen. Data for the rad18 strain (AID 177); conditions: S. cerevisiae rad18 mutant growth inhibition, active compounds read high
Method in brief: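 Growth of the mutant yeast strain after compound exposure, normalised to vehicle-only cultures.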

[16] = at 5.0 µM (retest, dose inferred, filed as 0.5)
[17] = at 50.0 µM (retest, dose inferred, filed as 5.0)

SMILES: COc1ccc(/C=C/c2sc3ccccc3[n+]2CCCCI)cc1OC
- growth inhibition ([1]; at 1.2 µM): -8%
- growth inhibition ([1]; at 3.7 µM): 1%
- growth inhibition ([1]; at 11.0 µM): -2%
- growth inhibition ([1]; at 33.0 µM): 55%
- growth inhibition ([1]; at 100.0 µM): 94% (active)
- growth inhibition ([2]; at 1.2 µM): -84%
- growth inhibition ([2]; at 3.7 µM): -3%
- growth inhibition ([2]; at 11.0 µM): -6%
- growth inhibition ([2]; at 33.0 µM): 33%
- growth inhibition ([2]; at 100.0 µM): 89% (active)
- growth inhibition ([3]; at 1.2 µM): -5%
- growth inhibition ([3]; at 3.7 µM): -2%
- growth inhibition ([3]; at 11.0 µM): -4%
- growth inhibition ([3]; at 33.0 µM): 0%
- growth inhibition ([3]; at 100.0 µM): -3%
- growth inhibition ([4]; at 1.2 µM): 0%
- growth inhibition ([4]; at 3.7 µM): -1%
- growth inhibition ([4]; at 11.0 µM): -4%
- growth inhibition ([4]; at 33.0 µM): 76% (active)
- growth inhibition ([4]; at 100.0 µM): 98% (active)
- growth inhibition ([5]; at 1.2 µM): -2%
- growth inhibition ([5]; at 3.7 µM): -3%
- growth inhibition [5, 16]: -11%
- growth inhibition ([5]; at 11.0 µM): -7%
- growth inhibition ([5]; at 33.0 µM): 48%
- growth inhibition [5, 17]: 20%
- growth inhibition ([5]; at 50.0 µM): 74.9% (active)
- growth inhibition ([5]; at 100.0 µM): 93% (active)
- growth inhibition ([6]; at 1.2 µM): -6%
- growth inhibition ([6]; at 3.7 µM): -6%
- growth inhibition [6, 16]: -16%
- growth inhibition ([6]; at 11.0 µM): -11%
- growth inhibition ([6]; at 33.0 µM): 64%
- growth inhibition [6, 17]: 56%
- growth inhibition ([6]; at 50.0 µM): 81.4% (active)
- growth inhibition ([6]; at 100.0 µM): 95% (active)
- growth inhibition [7, 16]: -9%
- growth inhibition [7, 17]: 29%
- growth inhibition ([7]; at 50.0 µM): 95.2% (active)
- growth inhibition ([8]; at 1.2 µM): -7%
- growth inhibition ([8]; at 3.7 µM): -7%
- growth inhibition ([8]; at 11.0 µM): -8%
- growth inhibition ([8]; at 33.0 µM): -10%
- growth inhibition ([8]; at 100.0 µM): 68%
- growth inhibition [9, 16]: 36%
- growth inhibition [9, 17]: 54%
- growth inhibition ([9]; at 50.0 µM): 29.6%
- growth inhibition ([10]; at 1.2 µM): -4%
- growth inhibition ([10]; at 3.7 µM): -8%
- growth inhibition [10, 16]: 0%
- growth inhibition ([10]; at 11.0 µM): -2%
- growth inhibition ([10]; at 33.0 µM): 1%
- growth inhibition [10, 17]: 97% (active)
- growth inhibition ([10]; at 50.0 µM): 91.8% (active)
- growth inhibition ([10]; at 100.0 µM): 85% (active)
- growth inhibition ([11]; at 1.2 µM): -3%
- growth inhibition ([11]; at 3.7 µM): -3%
- growth inhibition ([11]; at 11.0 µM): -6%
- growth inhibition ([11]; at 33.0 µM): 26%
- growth inhibition ([11]; at 100.0 µM): 97% (active)
- growth inhibition ([12]; at 1.2 µM): -2%
- growth inhibition ([12]; at 3.7 µM): -4%
- growth inhibition ([12]; at 11.0 µM): -6%
- growth inhibition ([12]; at 33.0 µM): 66%
- growth inhibition ([12]; at 100.0 µM): 97% (active)
- growth inhibition ([13]; at 1.2 µM): 1%
- growth inhibition ([13]; at 3.7 µM): 4%
- growth inhibition ([13]; at 11.0 µM): -2%
- growth inhibition ([13]; at 33.0 µM): 84% (active)
- growth inhibition ([13]; at 100.0 µM): 97% (active)
- growth inhibition [14, 16]: -9%
- growth inhibition [14, 17]: 46%
- growth inhibition ([14]; at 50.0 µM): 95.6% (active)
- growth inhibition ([15]; at 1.2 µM): -3%
- growth inhibition ([15]; at 3.7 µM): 0%
- growth inhibition ([15]; at 11.0 µM): 9%
- growth inhibition ([15]; at 33.0 µM): 86% (active)
- growth inhibition ([15]; at 100.0 µM): 96% (active)

SMILES: O=C1CSC(c2cccc(Cl)c2)N1c1ccc(-c2ccc(-n3c(-c4ccccc4)nc4ccccc4c3=O)cc2)cc1 (stereo not drawn)
- growth inhibition ([1]; at 1.2 µM): 1%
- growth inhibition ([1]; at 3.7 µM): 5%
- growth inhibition ([1]; at 11.0 µM): 8%
- growth inhibition ([1]; at 33.0 µM): 7%
- growth inhibition ([1]; at 100.0 µM): 18%
- growth inhibition ([2]; at 1.2 µM): 1%
- growth inhibition ([2]; at 3.7 µM): 1%
- growth inhibition ([2]; at 11.0 µM): -1%
- growth inhibition ([2]; at 33.0 µM): -4%
- growth inhibition ([2]; at 100.0 µM): -3%
- growth inhibition ([3]; at 1.2 µM): -1%
- growth inhibition ([3]; at 3.7 µM): 4%
- growth inhibition ([3]; at 11.0 µM): 8%
- growth inhibition ([3]; at 33.0 µM): 9%
- growth inhibition ([3]; at 100.0 µM): -4%
- growth inhibition ([4]; at 1.2 µM): 1%
- growth inhibition ([4]; at 3.7 µM): 2%
- growth inhibition ([4]; at 11.0 µM): 3%
- growth inhibition ([4]; at 33.0 µM): 25%
- growth inhibition ([4]; at 100.0 µM): 60%
- growth inhibition ([5]; at 1.2 µM): 2%
- growth inhibition ([5]; at 3.7 µM): 6%
- growth inhibition [5, 16]: -2%
- growth inhibition ([5]; at 11.0 µM): 7%
- growth inhibition ([5]; at 33.0 µM): 15%
- growth inhibition [5, 17]: 61%
- growth inhibition ([5]; at 50.0 µM): 66.8%
- growth inhibition ([5]; at 100.0 µM): 22%
- growth inhibition ([6]; at 1.2 µM): 3%
- growth inhibition ([6]; at 3.7 µM): 4%
